# A selection: hits, their analogues and other compounds. The true share with any hit is near 2%.
# Arbovirus anti – antivirals against arbovirus infection, primary screen, cell-based, full library, 10K replicate subset; arbovirus infection cell-based antiviral screen; AID 1251, 2008; inhibition, % at 10 µM; hit rate 0.37% among 200,000; in the data active means inhibition above about 30%
# HMGR II inh – inhibitors of E. faecalis class II HMGR, primary screen, biochemical, Enterococcus faecalis. HMG-CoA reductase (Enterococcus faecalis, mvaE). purified E. faecalis HMGR, NADPH absorbance 340 nm kinetic. inhibition, % at 10 µM. hit rate 0.41% among 190,000. AID 1066, 2008;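 active means inhibition above a set limit, the median over all tested compounds plus 3 SD, cut at about 9.5% in these data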;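 further: enzyme runs in reverse so mevalonate oxidation gives rising NADPH absorbance; 0% = complete reaction with DMSO and 100% = background rate lacking mevalonate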
# PKD1 kinase inh – inhibitors of human PKD1 kinase, biochemical, fluorescence polarization | Serine/threonine-protein kinase D1 (Homo sapiens), Q15139 | hit rate 0.056% among 200,000 | inhibition, % (test concentration not listed) | PKD1 kinase fluorescence polarization assay; in the data active means inhibition above about 50%
# Target sequence (Q15139 whole entry, looked up): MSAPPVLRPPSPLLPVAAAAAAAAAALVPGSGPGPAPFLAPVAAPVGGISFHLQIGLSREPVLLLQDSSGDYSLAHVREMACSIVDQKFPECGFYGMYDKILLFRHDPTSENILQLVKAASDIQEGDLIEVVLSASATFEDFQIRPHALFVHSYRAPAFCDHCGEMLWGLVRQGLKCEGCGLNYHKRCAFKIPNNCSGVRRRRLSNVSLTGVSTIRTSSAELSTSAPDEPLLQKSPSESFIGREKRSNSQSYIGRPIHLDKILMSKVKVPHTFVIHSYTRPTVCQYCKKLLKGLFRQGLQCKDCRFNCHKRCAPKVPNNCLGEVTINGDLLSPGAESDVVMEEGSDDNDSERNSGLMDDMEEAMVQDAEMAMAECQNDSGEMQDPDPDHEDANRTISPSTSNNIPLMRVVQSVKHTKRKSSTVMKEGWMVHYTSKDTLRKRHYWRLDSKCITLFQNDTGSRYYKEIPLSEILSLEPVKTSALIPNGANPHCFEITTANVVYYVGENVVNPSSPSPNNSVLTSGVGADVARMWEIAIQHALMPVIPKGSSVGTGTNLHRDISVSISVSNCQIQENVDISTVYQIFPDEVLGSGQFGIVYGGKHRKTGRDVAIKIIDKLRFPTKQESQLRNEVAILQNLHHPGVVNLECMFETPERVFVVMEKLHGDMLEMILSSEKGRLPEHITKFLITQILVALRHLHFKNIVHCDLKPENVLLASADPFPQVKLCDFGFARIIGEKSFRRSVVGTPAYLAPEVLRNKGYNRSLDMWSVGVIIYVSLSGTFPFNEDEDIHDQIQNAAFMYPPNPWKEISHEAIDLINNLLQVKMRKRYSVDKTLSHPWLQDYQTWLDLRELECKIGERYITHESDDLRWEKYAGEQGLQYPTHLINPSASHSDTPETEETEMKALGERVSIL
# Wee1 stabilizer – Wee1 degradation inhibitors, primary screen, cell-based, HeLa, Wee1K328M-luciferase, luminescence; reporter increase, % at 5 µM; HeLa Luc-Wee1K328M stability; 100% = proteasome inhibitor MG132 effect; Wee1-like protein kinase (Homo sapiens), P30291; hit rate 1.2% among 220,000;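 active means activation above the mean of all tested compounds plus 3 SD, set per screening run, cut at about 8.8% in these data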;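 further: cells exposed to compound for 20 h before luminescence read; 0% = DMSO alone and 100% = MG132 at 30 µM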
# Hsp70 activator – Hsp70 transcriptional activators, primary screen, cell-based, HeLa, Hsp70 promoter luciferase, luminescence, 10 µM; HeLa Hsp70 promoter luciferase reporter; scaled: vehicle 0, proteasome-inhibitor control 100%; activation, % at 10 µM; hit rate 0.04% among 200,000; AID 1203, 2008;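 active means activation above the mean across all tested compounds plus 3 SD, cutoff set per campaign, cut at about 5.5% in these data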;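 further: 100% = MG132 at 30 µM as the positive control and 0% = DMSO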
# Wee1 stab conf – Wee1 degradation inhibitors, confirmation, cell-based, HeLa, Wee1K328M-luciferase, luminescence, triplicate | shares compounds with Wee1 stabilizer | HeLa Luc-Wee1K328M degradation; vehicle 0%, proteasome-blocked wells 100% | activation, % at 5 µM | hit rate 4% among 1,100 | AID 1410, 2008; in the data active means activation above about 8.9%
# The depositor's hits bear a star; · = no result given.
SMILES,Arbovirus anti,HMGR II inh,PKD1 kinase inh,Wee1 stabilizer,Hsp70 activator,Wee1 stab conf
COC(=O)c1nnn(-c2ccccc2)c1N,-5,5,-3,4,0,·
COC(CNC(=O)c1ccc2nc(-c3cccs3)c(-c3cccs3)nc2c1)OC,0,-5,1,12*,0,5
COc1ccccc1N(C)S(=O)(=O)c1ccc(Cl)c(C(=O)NC2=NCCS2)c1,-1,-4,1,12*,0,2
O=C(Nc1ccccn1)c1ccc([N+](=O)[O-])cc1Cl,-5,3,-9,0,0,·
O=C(Nc1cccc([N+](=O)[O-])c1)Nc1ccc2c(c1)OCCO2,7,-5,-3,17*,0,4
Cc1c(NC(=S)NC(C)(C)C)c(=O)n(-c2ccccc2)n1C,-2,-3,3,14*,0,-2
CCn1cnc2cc(NCc3ccc(OC)cc3)ccc21,6,-9,-4,1,0,·
Cc1cc(C(=O)COC(=O)CN=C2NS(=O)(=O)c3ccccc32)c(C)n1CCc1ccc(Cl)cc1,6,-2,-6,2,0,·
COc1ccc2cc(C(N)=O)c(=Nc3ccccc3)oc2c1,-4,-7,-2,11*,0,5
Cc1noc(C)c1-c1nnc(-c2ccc(C(F)(F)F)cc2)o1,·,·,·,2,·,·
Cc1ccc(NC(=O)c2ccc([N+](=O)[O-])o2)cc1S(=O)(=O)N1CCOCC1,-37,-3,-11,-2,0,·
Cc1cc(C)n(-c2ccc(C(=O)Nc3cc(C(F)(F)F)ccc3N3CCOCC3)cc2)n1,15,-7,-2,13*,0,0
COc1cc(OC)cc(C(=O)Nn2cc(C(=O)Nc3ccc(F)cc3F)c3ccccc3c2=O)c1,-20,2,-1,-2,0,·
O=C(CNC(=O)c1ccncc1)N/N=C/c1ccc(O)cc1O,·,·,·,13*,·,2
O=C(Nc1ccc(CN2CCS(=O)(=O)CC2)cc1)c1ccc(Cl)cc1,·,·,·,11*,·,0
Cc1cccc(C)c1NC(=S)NCCSc1ccc(Cl)cc1,-31,-2,-7,-3,0,·
CCOC(=O)CN(C(=O)COc1ccc2c(C)cc(=O)oc2c1)c1ccc(OCC)cc1,4,-1,-3,13*,0,1
NC(=O)COc1ccc2oc(-c3ccccc3)cc(=O)c2c1,0,3,-2,14*,0,4
C/C(=N\OCC(=O)N/N=C/c1ccccc1O)c1cccs1,-28,-4,-2,-3,0,·
CC(=O)Nc1ccc(/C=N/Nc2nc3ccccc3s2)cc1,·,·,·,13*,·,10*
N#CCCN(Cc1ccccc1)C(=S)Nc1ccccc1,5,-2,-5,3,0,·
Cc1cc(F)ccc1S(=O)(=O)N1CCCOC1CNC(=O)C(=O)NCCc1c[nH]c2ccccc12 (configuration not stated),-22,2,-9,0,0,·
Cc1nn(C(C)C(=O)NNC(=S)Nc2ccc(F)cc2)c(C)c1[N+](=O)[O-] (configuration not stated),6,-6,-2,-1,0,·
O=C(CSc1nnc(-c2ccncc2)o1)N1CCCCCC1,5,-2,0,13*,0,5
Brc1cc2c(cc1Br)OCCOCCOCCOCCO2,6,-3,6,19*,0,2
SMILES,Arbovirus anti,HMGR II inh,PKD1 kinase inh,Wee1 stabilizer,Hsp70 activator,Wee1 stab conf
CC(C)C1CC(c2csc(N)n2)CCO1 (configuration not stated),0,-1,1,13*,0,0
CCC(=O)c1ccc(OC(C)C(=O)NC2(C#N)CCCCC2)cc1 (configuration not stated),2,-1,-8,2,0,·
Cc1ccc(C(=O)N/N=C/c2ccc(-c3cccc(C(F)(F)F)c3)o2)cn1,·,·,·,4,·,·
CCN(CC)C(=O)CSc1nc(OC)cc(=O)[nH]1,6,-1,-3,0,0,·
CC(/C=C/c1ccccc1)=N\NC(=O)CCc1ccccc1,-10,0,-8,-1,1,·
O=C1/C(=C\c2ccc(O)c(O)c2)C(c2ccccc2)=NN1c1ccccc1,-35,-3,9,11*,0,2
COC(=O)c1c(C)[nH]c(-c2csc(N)n2)c1C,-20,0,-4,-2,0,·
O=C(Cn1nc(-c2ccccc2Cl)ccc1=O)Nc1ccccc1-c1ccccc1,-10,1,-1,25*,0,2
O=C(c1nc2ccccn2c1CNCCCn1ncc2ccccc21)N1CCOCC1,8,-1,0,2,0,·
COc1ccc(NC(=O)CCN2C(=O)C3C4CCC(C4)C3C2=O)cc1 (configuration not stated),0,-3,-4,12*,0,3
NC(=O)c1cc2ccc(O)cc2oc1=Nc1ccccc1,4,-2,-7,-2,0,·
Cc1cc(=O)[nH]c(SCc2nc3ncccn3c2Br)n1,-2,-5,6,-2,0,·
O=C(COc1ccccc1Cl)Nc1ccc(CN2CCCCC2)cc1,-2,-6,-4,0,0,·
Cc1ccc2nc(SCC(=O)NCC3CCCO3)c(C#N)cc2c1 (configuration not stated),-6,0,-5,12*,0,3
C/C(=N\NC(=O)c1ccc(N2CCCC2=O)cc1)c1ccncc1,·,·,·,15*,·,0
Cc1cccn2c1nc(=S)n2C(=O)c1ccco1,-3,2,-11,12*,0,10*
Cc1ccn2cc(C(=O)Nc3ccc4c(c3)OCCO4)nc2c1,-4,-4,-9,0,0,·
COc1ccc(NC(=O)c2onc(C)c2Cl)cc1OC,-6,1,-2,0,0,·
O=C(CSCc1c(Cl)cccc1Cl)Nc1ccc2c(c1)OCCO2,-1,1,-9,0,0,·
O=C(CCC1CCCCC1)Nc1ccccc1O,12,2,-11,6,0,·
Cc1ccc(S(=O)(=O)N2CCOCC2)cc1C(=O)N(C)CCOc1ccc(Cl)cc1,·,·,·,12*,·,0
CC(NC(=O)CSc1ncccc1C(=O)O)C1CC2CCC1C2 (configuration not stated),·,·,·,2,·,·
CCN=C(NCC)SC1CC(=O)N(c2ccc(OCC)cc2)C1=O (configuration not stated),0,-2,-7,16*,0,6
NC(N)=NS(=O)(=O)c1ccc(N)cc1,-1,-7,-12,11*,0,1
Cc1cccc2sc(NC(=O)C3=NN(c4ccccc4)C(=O)CC3)nc12,3,-7,1,-2,0,·
CCOC(=O)C1=C(C)N(c2ccccc2)C(=O)/C1=C\c1ccco1,3,3,-6,1,0,·
CCN(CC)c1ccc(/C=N/NC(=O)c2ccco2)cc1,-13,-4,-7,20*,0,13*
CCc1nnc(NC(=O)CCC(=O)N2CCN(C3c4ccccc4-c4ccccc43)CC2)s1,8,3,2,-2,-1,·
C/C(=N\NC(=O)c1nc2ccccn2c1C)c1ccc2c(c1)OCO2,-8,1,0,12*,0,4
COc1ccc(CN(Cc2cc3cccc(C)c3n3nnnc23)C(=O)N2CCOCC2)cc1,-3,-4,-3,-2,0,·

# Screens (PubChem)
